Among the data in PubChem BioAssay AID1490 (National Center for Advancing Translational Sciences (NCATS), 2009) are Potency and largest response in the series, negative = inhibition values, retold here.

In all, about 310,000 compounds went through this assay and about 11,000 (3.5%) were called active. Roughly 4% stayed inconclusive and do not appear here. What follows is part of a selection rich in actives, with near analogues and random picks from the rest. A number with no mark means an inactive call. Calls come from the whole dose curve; as a rule, active = well fitted inhibition curve with a large enough effect; inconclusive = small, poorly fitted or top-dose-only effect, or another doubt; inactive = no such curve, though single readings can be large or run the other way.
Potency is the fitted concentration of half-maximal effect.

This assay deals with 4'-phosphopantetheinyl transferase ffp (Bacillus subtilis) (UniProt Q9F4F7). In words: qHTS Assay for Inhibitors of Bacillus subtilis Sfp phosphopantetheinyl transferase (PPTase).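 For largest response in the series, negative = inhibition: 0% = enzyme reaction without inhibitor and -100% = no enzyme wells.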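 Note: the enzyme is Sfp with the accession as filed and its product quenches rhodamine fluorescence.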 Particulars: Biochemical Sfp PPTase activity. The method, boiled down:
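Buffer: 50 mM Hepes-Na pH 7.6, 10 mM MgCl2, 0.01% Nonidet P-40, 0.01% BSA. Enzyme 15 nM, pre-exposed to compound 15 min; substrates then added and fluorescence change tracked over 30 min.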
For orientation: qHTS replaces the single test concentration by a dilution series.
On to `CC(=O)N1C(=O)/C(=C2\SC(=S)N(NC(=O)c3ccc(O)cc3)C2=O)c2ccccc21`, for which the Potency was 50.1 µM (active). Turning to `CCOc1ccc(N2C(=O)CN(c3cccc4ccccc34)C2=S)cc1`, the largest response in the series, negative = inhibition is 11.1%. As to `COc1cc(C(=S)N2CCOCC2)cc(OC)c1OC(=O)c1cc([N+](=O)[O-])cc([N+](=O)[O-])c1`, the largest response in the series, negative = inhibition is 4.17%. With `COc1cc(NC(=S)N2CCCC(C)C2)cc(OC)c1OC` (configuration not stated), the Potency is 20 µM (active).

For the molecule `COC(=O)C1=C(C(=O)OC)C(c2cc([N+](=O)[O-])ccc2O)c2sc(=O)[nH]c2S1` (configuration not stated), the Potency was 44.7 µM (active).

For the molecule `Cc1ccccc1-c1nnc(SCC(=O)NCc2ccc3c(c2)OCO3)n1C`, the largest response in the series, negative = inhibition is 4.47%.

As for `Cc1cc(C)cc(NC(=S)NCCCN2CCOCC2)c1`, the largest response in the series, negative = inhibition was 3.01%. For the molecule `CC(=N\NC(=O)c1cc(Br)ccc1O)/C(=N/O)C(=O)Nc1ccccc1`, the largest response in the series, negative = inhibition was 16.6%. With `CCOC(=O)CSC1=C(C#N)C(c2sccc2C)CC(=O)N1` (configuration not stated), the largest response in the series, negative = inhibition is 10.2%.

As for `CCc1ccc(CN(C)C(=O)C2CCC(=O)N(Cc3cccc(OC)c3)C2)nc1` (configuration not stated), the largest response in the series, negative = inhibition was 14.7%.

Consider `O=S(=O)(NC1CCCC1)c1ccc(-n2cnnn2)cc1`, for which the largest response in the series, negative = inhibition was 25.6%. In the case of `CCc1c(C)c2ccc(OC3CCCCC3=O)cc2oc1=O` (configuration not stated), the largest response in the series, negative = inhibition was -0.0226%. Turning to `Cc1ccc(NC(=O)c2cc(-c3ccccc3O)n[nH]2)cc1C`, the largest response in the series, negative = inhibition is 13.9%. For `O=C(O)COc1nsnc1N1CCOCC1`, the largest response in the series, negative = inhibition is 18.9%.

Regarding `CC(=O)Nc1ccc(OCC(=O)NCc2ccc(C)cc2)cc1`, the largest response in the series, negative = inhibition was 11.1%.

`Cc1ccc(OC(=O)c2cncc(Br)c2)c(C)c1`: the largest response in the series, negative = inhibition was -4.31%. Take `S=c1[nH]nc(-c2ccco2)n1/N=C/c1ccccc1`: the largest response in the series, negative = inhibition was -17.1%. On to `CC(C)[C@@H](NC(=O)OC(C)(C)C)C(=O)NCC1CCC(C(=O)N[C@@H](Cc2ccccc2)C(=O)O)CC1` (some centres not stated), for which the largest response in the series, negative = inhibition was 6.54%. `NS(=O)(=O)c1ccccc1NC(=O)c1c(O)c2ccccc2[nH]c1=O`: the largest response in the series, negative = inhibition is -6.41%. Regarding `CC1(C)C2CCC1(CS(=O)(=O)NCCc1c[nH]c3ccccc13)C(=O)C2` (configuration not stated), the largest response in the series, negative = inhibition was 3.13%. The same measure, in the same setting: in the case of `Cc1nc2cnc(N3CCNCC3)nc2n(CCc2ccccc2)c1=O` it was -8.2%; in that of `CCCSc1nc2sc3c(c2c(=O)n1-c1ccc(OC)cc1)CCN(C)C3`, -7.59%. `COc1ccc(NC(=S)Nc2ccc(S(N)(=O)=O)cc2)c(C)c1`: the Potency is 50.1 µM (active). Consider `CC(C)CCn1c(=O)c2c(nc3n2CCCN3Cc2ccccc2)n(C)c1=O`, for which the largest response in the series, negative = inhibition was 4.31%.

Regarding `CN1C2CCC1CC(NC(=O)c1ccc([N+](=O)[O-])cc1)C2` (configuration not stated), the largest response in the series, negative = inhibition was 9.32%. As to `COc1ccccc1-n1c(-c2cc(-c3ccco3)[nH]n2)n[nH]c1=S`, the Potency was 50.1 µM (active). With `CCCn1c(C2CCCN2c2nc(-c3ccc(OC)cc3)cs2)nc2ccccc21` (configuration not stated), the Potency is 89.1 µM (active).

Take `CCOC(=O)C1(CCOc2ccccc2)CCN(Cc2ccc(C#CCCO)cc2)CC1`: the largest response in the series, negative = inhibition was 10.5%. Still for that read-out and setting: under `COC(=O)C1=C(C(=O)OC)[C@@H]2N(C)c3ccccc3[C@@]23C[C@@H](C(=O)OC)N(S(=O)(=O)c2ccc(Br)cc2)C3=N1` stands 14%. Take `COc1cc(C(=O)NN(CCC#N)C2=NS(=O)(=O)c3ccccc32)cc(OC)c1OC`: the largest response in the series, negative = inhibition was 11.7%.

Consider `Oc1ccc(-c2onc3ccc(Cl)cc23)cc1`, for which the Potency is 22.4 µM (active). With `CCCCC(c1nnnn1CS(=O)(=O)c1ccc(C)cc1)N1CCC(C(N)=O)CC1` (configuration not stated), the largest response in the series, negative = inhibition is 13.9%. As to `Cc1nc2nc(SCC(=O)NCc3ccco3)nn2c(C)c1Cc1ccccc1`, the Potency is 50.1 µM (active). As for `CN(C(=O)CCN1C(=O)/C(=C/c2ccccc2F)SC1=S)C1CCS(=O)(=O)C1` (configuration not stated), the largest response in the series, negative = inhibition was 1.57%. Still for that read-out and setting: under `CC(C)N(C(=O)c1ccc(-c2ccccc2F)cc1)C(C)C` stands -2.72%. Regarding `O=C(NC(=S)Nc1ccc2oc(=O)ccc2c1)c1ccc(-c2cccc(Cl)c2Cl)o1`, the Potency was 79.4 µM (active).

Take `Nc1c(Cl)cc(-c2csc(N3CCCC3c3nc4cc(Cl)c(Cl)cc4n3CCOCCO)n2)cc1Cl` (configuration not stated): the largest response in the series, negative = inhibition is -23.5%. `Cc1[nH]c2ccc(C(=O)N3CCN(C)CC3)cc2c1C`: the largest response in the series, negative = inhibition was 9.64%. With `COc1ccc(/C=C(/NC(=O)c2ccccc2)C(=O)Nc2cccc(C(=O)O)c2)cc1`, the largest response in the series, negative = inhibition was 2.19%. As to `CCCCS(=O)(=O)N1C2=NC(C(=O)OC)=C(C(=O)OC)[C@@H]3N(Cc4ccccc4)c4ccccc4[C@]23C[C@H]1C(=O)OC`, the largest response in the series, negative = inhibition is -16%. As to `CC1CCN(S(=O)(=O)c2ccc(NC(=O)C3CC(=O)N(c4ccccc4)C3)cc2)CC1` (configuration not stated), the largest response in the series, negative = inhibition is 6.28%. In the case of `COC(=O)c1sc(=S)n(-c2ccc(Cl)cc2)c1C`, the largest response in the series, negative = inhibition is -2.12%. Turning to `COCCCNCCOCCOc1ccc(Cl)cc1Br`, the largest response in the series, negative = inhibition was 1.66%. On to `CCn1c2ccc(F)cc2c2nnc(SCCN3CCOCC3)nc21`, for which the largest response in the series, negative = inhibition was -2.54%.

Take `COc1ccccc1C(=O)N/C(=C/c1ccco1)C(=O)Nc1ccc(C(=O)O)cc1`: the Potency is 50.1 µM (active). For `N=c1c2c(-c3ccccc3)c(-c3ccccc3)oc2ncn1Cc1ccco1`, the largest response in the series, negative = inhibition was -5.12%. Still for that read-out and setting: in the case of `CCc1ccc(OCC(=O)NCC(c2ccc(Cl)cc2)N2CCCCC2)cc1` (configuration not stated) it was -3.22%.
